Data published in PMC4336329 (PLoS ONE, 2015).
The campaign covered roughly 310,000 compounds. About 2,200 (0.71%) showed an effect of 50% or more. Effects have a minus sign here. This excerpt belongs to a sample that is enriched for strong results.

Biological target: human ether-à-go-go-related gene (hERG) potassium channel (human, UniProt Q12809)
Assay: primary screen, population patch clamp on CHO cells stably expressing hERG; higher = less effect of the substance

human ether-à-go-go-related gene (hERG) potassium channel, sequence (Q12809 whole entry, looked up): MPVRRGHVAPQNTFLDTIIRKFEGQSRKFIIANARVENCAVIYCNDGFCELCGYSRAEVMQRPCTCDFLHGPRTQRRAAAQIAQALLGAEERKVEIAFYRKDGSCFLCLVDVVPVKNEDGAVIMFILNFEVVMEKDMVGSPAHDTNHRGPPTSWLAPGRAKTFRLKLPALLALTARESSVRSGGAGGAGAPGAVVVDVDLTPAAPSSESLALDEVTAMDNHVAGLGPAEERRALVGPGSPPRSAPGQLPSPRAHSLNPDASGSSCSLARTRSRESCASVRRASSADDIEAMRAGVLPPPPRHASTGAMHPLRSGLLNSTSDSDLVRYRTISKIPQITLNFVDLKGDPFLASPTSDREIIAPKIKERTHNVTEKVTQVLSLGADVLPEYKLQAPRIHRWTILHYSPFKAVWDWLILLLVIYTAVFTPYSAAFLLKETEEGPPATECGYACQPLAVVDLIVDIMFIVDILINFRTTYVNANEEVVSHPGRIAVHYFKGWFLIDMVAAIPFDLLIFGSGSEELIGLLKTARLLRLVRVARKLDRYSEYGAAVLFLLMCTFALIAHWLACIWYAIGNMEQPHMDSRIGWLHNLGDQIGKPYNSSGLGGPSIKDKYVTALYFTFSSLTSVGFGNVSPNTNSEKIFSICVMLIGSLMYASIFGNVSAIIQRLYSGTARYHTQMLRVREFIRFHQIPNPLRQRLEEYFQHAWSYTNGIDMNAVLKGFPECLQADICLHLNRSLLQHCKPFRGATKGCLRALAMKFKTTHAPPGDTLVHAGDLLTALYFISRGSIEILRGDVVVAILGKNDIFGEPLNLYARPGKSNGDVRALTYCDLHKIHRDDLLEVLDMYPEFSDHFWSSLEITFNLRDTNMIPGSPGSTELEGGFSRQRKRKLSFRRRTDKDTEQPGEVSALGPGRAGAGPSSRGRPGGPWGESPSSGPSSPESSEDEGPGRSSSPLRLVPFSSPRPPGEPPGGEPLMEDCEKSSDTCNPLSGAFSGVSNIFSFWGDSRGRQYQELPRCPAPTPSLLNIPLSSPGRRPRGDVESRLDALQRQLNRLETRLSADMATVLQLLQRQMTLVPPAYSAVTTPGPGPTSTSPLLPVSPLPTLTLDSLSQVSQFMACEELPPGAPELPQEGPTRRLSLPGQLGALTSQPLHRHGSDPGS

Compound	hERG current change (%, negative = inhibition) at 1uM
CN(C)CCCNC(=O)/C(=C\c1ccc(-c2cccc([N+](=O)[O-])c2)o1)NC(=O)c1ccccc1	-77.9%
CC[n+]1c(/C=C/C=C/c2ccc(N(C)C)cc2)sc2ccccc21.[O-][Cl+3]([O-])([O-])[O-]	-29%
COc1ccccc1N1CCN(C(=O)CCN2C(=O)c3cccc4cccc(c34)C2=O)CC1	9.15%
COc1ccccc1CNC(=O)CSc1nc2ccccc2c(=O)n1CCCN1CCOCC1	-6.17%
Cc1ccc(S(=O)(=O)NCCOCCNS(=O)(=O)c2ccc(C)cc2)cc1	-2.18%
Nc1ccccc1-[n+]1c(-c2ccccc2)cc(-c2ccccc2)cc1-c1ccccc1.[O-][Cl+3]([O-])([O-])[O-]	0.0928%
COc1ccc(Nc2nc(N)nc(CN3CCN(c4ccccn4)CC3)n2)cc1	-37.1%
CCC(=O)N1CCN(c2ccccc2NC(=O)c2ccc(-c3cccc([N+](=O)[O-])c3)o2)CC1	-3.2%
COc1ccc(-c2cc(C3CCN(Cc4ccc([N+](=O)[O-])cc4)CC3)[nH]n2)cc1	-44.3%
Cc1nn(Cc2noc(C(=O)NCc3ccc4c(c3)OCO4)n2)c(C)c1Br	1.08%
COc1ccc(Cl)cc1NC(=O)[C@@]1(CC(=O)O)CC(/C=C/c2ccccc2)=NO1	12.8%
Cc1cc(N2CCN(S(=O)(=O)c3ccc(Cl)cc3)CC2)c2ccccc2n1	-80.8%
Cc1ccc(OCC(=O)Nc2ccc3c(c2)nc(CCN2CCN(C)CC2)n3C)cc1	-5.14%
COc1ccc(-c2coc3c(CN4CCOCC4)c(O)ccc3c2=O)cc1	0.432%
CCOC(=O)c1oc2ccc(S(=O)(=O)Nc3ccc4c(c3)n(C)c(=O)n4C)cc2c1C	2.26%
COC(=O)Oc1ccc(/C=N/NC(=O)CN(c2ccccc2Cl)S(C)(=O)=O)cc1OC	9.16%
CCOC(=O)C1CCCN(c2nc(C)nc3c2oc2ccccc23)C1.Cl (stereo not drawn)	8.69%
COc1ccc2c(c1)CC1(CN2C)C(=O)NC(=O)N(CCc2ccccc2)C1=O (stereo not drawn)	-6.39%
CCOc1cc(C(=O)NCCc2ccc(S(N)(=O)=O)cc2)cc(OCC)c1OCC	3.65%
CCN(Cc1nc2ccccc2c(=O)[nH]1)Cc1cc(=O)oc2cc(C)c(C)cc12	-25.2%
COCCn1c(SCC(=O)N2CCCCC2)nc2ccccc2c1=O	-30.8%
Cc1ccc(S(=O)(=O)N2CCN(c3ccc([N+](=O)[O-])c4cccnc34)CC2)cc1	7.53%
CC1CCN(CCCCOc2ccc([N+](=O)[O-])cc2)CC1	-77.8%
CSc1cccc(CN2CCCC(CNC(=O)c3ccc(F)cc3)C2)c1 (stereo not drawn)	-19.1%
Cc1ccc(CSCC(=O)NCc2cccs2)cc1	7.51%
COc1cc(NC(=O)CN(C)C2CCCCC2)c(C)cc1[N+](=O)[O-]	6.09%
CCN1CCN(C(=O)/C=C/c2ccc(OC)c(OC)c2)CC1	14.8%
CCN(CC)C(=O)CSc1nc2c(sc(=S)n2-c2ccccc2)c(=O)n1Cc1ccco1	-86.3%
CCCCCn1c(NC(=O)c2ccco2)c(C(=O)OCC)c2nc3ccccc3nc21	-73.9%
COC(=O)C1=COC(OC2OC(CO)C(O)C(O)C2O)C2C1C=CC2(O)CO (stereo not drawn)	5.93%
